The term inhibition denotes the percentage by which the read-out fell short of the control.

About 900 (25%) of roughly 3,600 compounds were called active. Not all results are given here. Measured potencies and affinities stand elsewhere. Unmarked numbers belong to inactive results. How the calls were made is not given here.

This experiment addresses Protein Tat (Human immunodeficiency virus type 1 group M subtype B (isolate HXB2)) (UniProt P04608). In words: inhibitors of Tat binding to TAR RNA, dose response, counter-screen for Vif-APOBEC3G degradation inhibitor project, biochemical, fluorescence polarization, FAM-labeled TAR RNA (AID 1117361). The following applies: outcome: dose series up to 100 µM unless noted; series mostly up to 100 µM; inhibition: at the top concentration.
`O=C(O)CN1C(=O)COc2cc(S(=O)(=O)N3CCCC3)ccc21`: the “inhibition” value was 8.78%.

As for `O=C(c1cc(Cl)ccc1Cl)N1CCN(c2ccccn2)CC1`, the “inhibition” value is 2.7%.

Turning to `Clc1ccc(-c2cnc(Oc3ccccc3)nc2)cc1`, the outcome was inactive.

Consider `O=C(CNS(=O)(=O)c1ccc(Br)s1)N1CCCC1`, for which the “inhibition” value was 1.35%.

With `CCCCCC(=O)Nc1nnn(CCC)n1`, the “inhibition” value is 4.77%.

Turning to `Cc1ccc(-n2nc(-c3ccc(N)cc3)cc2N)cc1`, the “inhibition” value was 15%.

For `CCOCC(=O)Nc1ccc(C)c(Cl)c1`, the “inhibition” value was 8.19%.

As for `Cc1ccc(S(=O)(=O)Nc2cc(NC(=O)CN3CCOCC3)ccc2Cl)cc1`, the call was inactive.

In the case of `CCOC(=O)N1CCN(C(=O)c2cnn(-c3ccccc3)c2NC(=O)c2ccccc2F)CC1`, the compound was classed as inactive.

Regarding `Cc1ccc(C=Nc2ccccc2C(N)=O)s1`, the result was inactive.

`O=C(Nc1ccc(F)cc1F)NC1CCN(S(=O)(=O)c2ccc(F)cc2)CC1`: the “inhibition” value was 4.12%.

Regarding `Cc1nc(-c2noc(-c3ccccc3Cl)n2)c(C(F)(F)F)o1`, the compound was classed as inactive.

As for `O=C(Cn1cncn1)N/N=C/c1ccccc1Cl`, the “inhibition” value was 0.82%.

Turning to `CCOc1cccc(-c2cc(=O)[nH][nH]2)c1`, the compound was called inactive.

As to `Cc1csc(NC(=O)C(NS(=O)(=O)c2ccc(Br)s2)c2ccccc2)n1` (configuration not stated), the “inhibition” value is 0.68%.

On to `CC(=O)c1c(C)[nH]c(C(=O)OCC(=O)C(C)(C)C)c1C`, for which the result was inactive.

Take `CCOC(=O)c1c(C)[nH]c(C(=O)OCC(=O)Nc2sc(C(=O)N(C)C)c(C)c2C(=O)OCC)c1C`: the “inhibition” value is 12.4%.

Consider `CCCOc1ccc2oc(=O)c3c(c2c1)CCCN3C(=O)CN1CCc2ccccc2C1`, for which the “inhibition” value is 4.77%.

In the case of `COC1=CC(=O)C(C2CC(=O)c3c(O)cc(O)cc3O2)=CC1=O` (configuration not stated), the “inhibition” value is 3.01%.

As to `COc1cc(Cl)c(C)cc1NC(=O)COc1cc(C)nc(C(C)C)n1`, the “inhibition” value is 1.35%.

Regarding `O=C(CCC(=O)N1CCN(S(=O)(=O)c2ccccc2)CC1)NC1CCCc2ccccc21` (configuration not stated), the “inhibition” value was 1.36%.

For the compound `CCOc1ccc(-c2nc(CN3CCCCC3CCn3cccn3)c(C)o2)cc1` (configuration not stated), the call was inactive.

For `N#CCSc1nc2sc3c(c2c(=O)n1C1CCCCC1)CCCC3`, the compound was classed as inactive.

Turning to `CN(C)[C@H]1N(C(=O)c2ccc(Br)cc2)N=C2c3ccccc3S(=O)(=O)N21`, the “inhibition” value is 4.73%.

In the case of `COc1cc(C2NC(=O)NC(C)=C2C(=O)OCC2CCCO2)ccc1O` (configuration not stated), the “inhibition” value is 8.19%.

In the case of `COc1ccc(NC(=S)N(CCCN2CCCC2)Cc2ccco2)cc1`, the call was inactive.

For the compound `CCCCCC(=O)N1C[C@@H](n2cc(C3CC3)nn2)[C@H](O)C[C@@H]1c1ccc(C)cc1`, the “inhibition” value was 9.02%.

For `O=C(O)CCN1CCOCC1`, the “inhibition” value is 0.68%.

In the case of `COc1cccc(OC)c1C(=O)NC(C)C12CC3CC(CC(C3)C1)C2` (configuration not stated), the “inhibition” value is 8.87%.

For `Brc1ccc(-c2nnc(-c3cccc(Br)c3)o2)cc1`, the outcome was inactive.

Take `O=C1OC(c2ccc(Br)cc2)=N/C1=C\N1CCCCC1`: the “inhibition” value was 2.7%.

Turning to `CCn1c(SC(C)C)nnc1-c1cc(-c2ccccc2)sc1N`, the “inhibition” value is 9.07%.

Regarding `COCCNC(=O)Cn1ncc2ccsc2c1=O`, the “inhibition” value is 2.03%.

`Cc1ccc(OCCC(=O)OCC(=O)c2ccc3c(c2)NC(=O)CO3)cc1`: the compound was classed as inactive.

Regarding `CCC(C)[C@@H](C(=O)Nc1ccc2c(c1)OCO2)N1Cc2ccccc2C1=O` (some centres not stated), the “inhibition” value is 2.7%.

Take `Cc1ccc(S(=O)(=O)CCC(=O)Nc2ccc3c(c2)OCO3)cc1`: the “inhibition” value is 6.76%.

For `CCc1ccc(NC(=O)COC(=O)CCc2nc3cc(S(=O)(=O)N(CC)CC)ccc3n2C)cc1`, the result was inactive.

Turning to `Cc1ccc(S(=O)(=O)NCCC(=O)N2CCN(C/C=C/c3ccccc3)CC2)cc1`, the call was inactive.

In the case of `CCCc1cc(=O)[nH]c(SCC(=O)c2c(C)[nH]c3ccccc23)n1`, the compound was classed as inactive.

On to `O=C(CSc1nc2ccccc2c(=O)n1NC(=O)c1ccccc1)c1ccccc1`, for which the “inhibition” value was 1.36%.

As for `COc1ccc(CC(NC(C)=O)C(=O)NC2CCN(S(=O)(=O)c3cccc4ccccc34)CC2)cc1OC` (configuration not stated), the “inhibition” value is 3.38%.

As to `COc1c(F)c(F)c(C(=O)Nc2ccc3oc(-c4ccncc4)nc3c2)c(F)c1F`, the “inhibition” value was 7.43%.

`CCN(CC)c1ccc(C2NC(=O)NC(C)=C2C(=O)Nc2ccccc2)cc1` (configuration not stated): the “inhibition” value is 15.7%.

On to `CCOC(=O)C1=C(C)NC2=C(C(=O)CC(C)(C)C2)C1c1ccsc1` (configuration not stated), for which the call was inactive.

`CCOC(=O)c1c(O)c2ccccc2n(-c2ccccc2)c1=O`: the “inhibition” value is 11.5%.

In the case of `CCn1c(=O)c(C(=O)NCc2ccccn2)c(O)c2ccccc21`, the “inhibition” value is 0.68%.

For `O=C(CSc1nccn1Cc1ccccc1)Nc1nccs1`, the “inhibition” value was 14.2%.

For the compound `CC(C)(C)OC(=O)NC(CCNC=C1C(=O)OC(C)(C)OC1=O)C(=O)O` (configuration not stated), the call was inactive.

Regarding `O=C(Cc1ccc2c(c1)OCCO2)N1CCN(S(=O)(=O)c2cccs2)CC1`, the outcome was inactive.

As for `CC(=O)Nc1nnc(C)s1`, the outcome was inactive.

For the compound `COc1ccc(-c2nnc(-c3ccc(N)cc3)o2)cc1`, the “inhibition” value was 4.34%.

For the compound `COc1ccc(CNc2nc3ccccc3n2C)c(O)c1`, the compound was classed as inactive.

For `O=C(NCCc1ccncc1)Nc1ccccc1Cl`, the call was inactive.

As for `O=C(CCCNS(=O)(=O)c1cccc2nsnc12)NCc1ccccc1`, the “inhibition” value was 2.73%.

On to `Cc1onc(-c2ccccc2)c1C(=O)NCc1cccs1`, for which the “inhibition” value was 5.46%.

Consider `O=C(NCc1ccco1)c1cc(-c2cccc(Cl)c2)on1`, for which the “inhibition” value was 15%.

For `Cc1cc2oc(=O)cc(C)c2c(=O)o1`, the “inhibition” value was 23.9%.

As for `CS(=O)(=O)N1CCc2cc(C(=O)OCC(=O)c3ccccc3)ccc21`, the “inhibition” value is 6.76%.

In the case of `CCOC(=O)c1c(NC(=O)Cn2cc([N+](=O)[O-])cn2)sc2c1CCC2`, the “inhibition” value was 4.05%.

For the compound `CCOC(=O)c1c(NC(C)=O)sc2c1CCCNC2=O`, the “inhibition” value was 2.7%.

With `COc1ccc(C)cc1NC(=O)C1CC(=O)OC12CCCCC2` (configuration not stated), the “inhibition” value was 5.41%.

Take `Cc1cccc(S(=O)(=O)c2c(N)n(/N=C/c3ccco3)c3nc4ccccc4nc23)c1`: the “inhibition” value was 7.43%.

For `Nc1c(S(=O)(=O)c2ccccc2)c2nc3ccccc3nc2n1/N=C/c1ccco1`, the outcome was inactive.

Take `CC(=O)N1c2c(cc(Br)cc2S(=O)(=O)N2CCOCC2)CC1C` (configuration not stated): the “inhibition” value was 8.11%.

With `COc1ccc2cc(C(c3nnnn3C3CCCC3)N3CCc4ccccc4C3)c(=O)[nH]c2c1` (configuration not stated), the “inhibition” value is 26.4%.

On to `CCC(C)(C)n1nnnc1C(c1cc2cc(C)ccc2[nH]c1=O)N1CCCc2ccccc21` (configuration not stated), for which the “inhibition” value is 3.48% [at 50 µM].

In the case of `COC(=O)c1ccc(S(=O)(=O)N2CCN(CCO)CC2)n1C`, the result was inactive.

On to `O=C1c2c(O)ccc(O)c2C(=O)c2c(NCCNCCO)ccc(NCCNCCO)c21`, for which the “inhibition” value is 3.01%.

For the compound `O=C(O)COc1ccc(NC(=O)c2ccco2)cc1`, the “inhibition” value was 15%.

As to `COC(=O)COc1ccc2c(c1C)O/C(=C\c1ccco1)C2=O`, the “inhibition” value was 1%.

As to `COc1ccc(NC(=O)c2ccc(-n3cccn3)nc2)cc1`, the call was inactive.

Turning to `COc1ccccc1C1CC(=O)Nc2c1c(=O)n(C)c(=O)n2C` (configuration not stated), the “inhibition” value was 6.76%.

Regarding `CC(=O)Nc1nnc(-c2c(-c3c(Cl)cccc3Cl)noc2C)o1`, the result was inactive.

Regarding `O=C(Nc1nnc(C2CC2)s1)c1ccc(S(=O)(=O)c2ccccc2)cc1`, the “inhibition” value was 7.68%.

Turning to `CC12CCC(C(=O)NCCN3CCCCC3)(CC1=O)C2(C)C` (configuration not stated), the call was inactive.

For the compound `CC(C)C(C)NC(=O)COc1ccc(S(=O)(=O)N2CCOCC2)cc1Cl` (configuration not stated), the result was inactive.

In the case of `Clc1cccc(Cl)c1Cn1nnc(-c2cccs2)n1`, the call was inactive.

Take `COc1ccc(N(C(=O)COc2ccccc2OC)S(=O)(=O)c2ccc(C)cc2)cc1`: the “inhibition” value was 2.73%.

As for `NC(=O)c1ccc(-n2nnnc2SCC(=O)Nc2ccccc2-c2ccccc2)cc1`, the “inhibition” value was 5.41%.

With `O=C(CSc1nnnn1-c1ccccc1)Nc1nsc(-c2ccccc2)n1`, the “inhibition” value was 3.38%.

As to `Cc1cc2cc(C=O)c(Cl)nc2cc1C`, the compound was called inactive.

`CCOc1cccc(SCc2noc(C(=O)NCC3CCCO3)c2C(=O)O)c1` (configuration not stated): the “inhibition” value is 9.46%.

With `Cc1ccccc1OCC(=O)NCC1CCCO1` (configuration not stated), the “inhibition” value was 4.05%.

Turning to `Cc1cc2ncn(C(=O)N3CCOCC3)c2cc1C`, the “inhibition” value was 4.05%.

With `O=C(CN1C(=O)NC2(CCCC2)C1=O)Nc1nc(-c2ccc(F)cc2)cs1`, the “inhibition” value was 2.05%.

Consider `CCOc1ccc(N2C(=O)c3ccccc3C2O)cc1` (configuration not stated), for which the call was inactive.

Turning to `COc1ccc(CN2C(=O)c3ccccc3C2C(=O)NCc2cccnc2)c(OC)c1` (configuration not stated), the result was inactive.

On to `C/C(=N\NC(=O)c1ccc(NS(=O)(=O)c2cccs2)cc1)c1ccccc1`, for which the “inhibition” value was 1.65%.

Turning to `Cc1ccc(CN2C(=O)CCC2C(=O)N2CCN(c3ccc(F)cc3)CC2)cc1` (configuration not stated), the “inhibition” value was 2.73%.

Turning to `CC(=O)n1c(Cl)c(NC(=O)CCl)c2ccccc21`, the “inhibition” value is 3.38%.

`CC(NC(=O)C(NS(=O)(=O)c1cccs1)C(C)C)c1ccc(S(N)(=O)=O)cc1` (configuration not stated): the compound was classed as inactive.

In the case of `Cc1cc(C)cc(NCCC#N)c1`, the compound was called inactive.

With `CCOC(=O)CC1Sc2ccccc2NC1=O` (configuration not stated), the call was inactive.

With `Cc1cc(C)n(Cc2ccc(NC(=O)c3nn(C)cc3[N+](=O)[O-])cc2)n1`, the outcome was inactive.

As to `Cc1ccc2[nH]c(=O)c(CN(Cc3cccnc3)C(=O)c3ccncc3)cc2c1`, the compound was classed as inactive.

`COC(=O)Nc1sc2nc(C)cc(C)c2c1-n1cccc1`: the “inhibition” value was 8.78%.

As for `O=C(COc1ccc([N+](=O)[O-])cc1)NC(C(=O)O)C(O)c1cccc([N+](=O)[O-])c1` (configuration not stated), the “inhibition” value is 12.4%.

For the compound `CCn1c(COc2ccc(=O)n(-c3ccccc3)n2)nnc1SCc1ccc(C)cc1`, the result was inactive.

In the case of `CCc1ccc(NC(=O)C(C)Oc2nnc(-c3cccs3)c(-c3cccs3)n2)cc1` (configuration not stated), the “inhibition” value is 2.7%.

Take `Cc1ccccc1SCc1noc(C(=O)NC(C)C)c1C(=O)O`: the “inhibition” value was 6.08%.

For `CN(Cc1cccs1)C(=O)Cn1cnc2ccccc2c1=O`, the result was inactive.

Consider `COc1ccc([N+](=O)[O-])cc1CSc1nnc(NC(C)=O)s1`, for which the “inhibition” value is 9.9%.

Turning to `COCCSc1nnc(NC(=O)Cc2ccccc2OC)s1`, the “inhibition” value was 8.11%.

As for `Oc1ccc(/C=C/c2cnccn2)cc1`, the call was inactive.

Regarding `Cc1ccc(C)c(S(=O)(=O)Nc2ccc3scnc3c2)c1`, the “inhibition” value is 1.36%.

As to `O=C(Nc1nncs1)c1c(F)c(F)c(F)c(F)c1F`, the “inhibition” value was 19.1%.

Regarding `O=C(CN(C1CCCCC1)S(=O)(=O)c1ccccc1)N1CCCC1`, the “inhibition” value was 5.41%.

Take `Cc1nc2ccccn2c1/C(O)=C1\C(=O)C(=O)N(CCCn2ccnc2)C1c1ccncc1` (configuration not stated): the “inhibition” value is 18.9%.

`CCN(CC)CCCN1CC(O)=C(c2nc3ccccc3s2)C1=N`: the “inhibition” value is 5.41%.

As to `Cc1cc(Nc2ccc(C)c(C)c2)n2nc(C)nc2n1`, the “inhibition” value is 2.03%.

For `O=S(=O)(Nc1ccc(N2CCOCC2)cc1)c1ccccc1`, the compound was called inactive.

On to `Cc1cc(C(=O)N2CCOCC2)n(-c2ccccc2)n1`, for which the “inhibition” value is 4.73%.

(Values after PubChem BioAssay AID1117361 (Southern Research Institute, 2015).)
